# Experimental data reported in PMC4336329 (PLoS ONE, 2015).
# Hit rate of the full screen: of about 310,000 compounds, about 2,200 (0.71%) showed an effect of 50% or more. The effect is printed as a negative number. Only a selection was taken, and strong results are over-represented in it overall.
# Biological target: human ether-à-go-go-related gene (hERG) potassium channel (human, UniProt Q12809)
# Assay: primary screen, population patch clamp on CHO cells stably expressing hERG; higher = less effect of the substance
# Chain of human ether-à-go-go-related gene (hERG) potassium channel (Q12809 whole entry, looked up): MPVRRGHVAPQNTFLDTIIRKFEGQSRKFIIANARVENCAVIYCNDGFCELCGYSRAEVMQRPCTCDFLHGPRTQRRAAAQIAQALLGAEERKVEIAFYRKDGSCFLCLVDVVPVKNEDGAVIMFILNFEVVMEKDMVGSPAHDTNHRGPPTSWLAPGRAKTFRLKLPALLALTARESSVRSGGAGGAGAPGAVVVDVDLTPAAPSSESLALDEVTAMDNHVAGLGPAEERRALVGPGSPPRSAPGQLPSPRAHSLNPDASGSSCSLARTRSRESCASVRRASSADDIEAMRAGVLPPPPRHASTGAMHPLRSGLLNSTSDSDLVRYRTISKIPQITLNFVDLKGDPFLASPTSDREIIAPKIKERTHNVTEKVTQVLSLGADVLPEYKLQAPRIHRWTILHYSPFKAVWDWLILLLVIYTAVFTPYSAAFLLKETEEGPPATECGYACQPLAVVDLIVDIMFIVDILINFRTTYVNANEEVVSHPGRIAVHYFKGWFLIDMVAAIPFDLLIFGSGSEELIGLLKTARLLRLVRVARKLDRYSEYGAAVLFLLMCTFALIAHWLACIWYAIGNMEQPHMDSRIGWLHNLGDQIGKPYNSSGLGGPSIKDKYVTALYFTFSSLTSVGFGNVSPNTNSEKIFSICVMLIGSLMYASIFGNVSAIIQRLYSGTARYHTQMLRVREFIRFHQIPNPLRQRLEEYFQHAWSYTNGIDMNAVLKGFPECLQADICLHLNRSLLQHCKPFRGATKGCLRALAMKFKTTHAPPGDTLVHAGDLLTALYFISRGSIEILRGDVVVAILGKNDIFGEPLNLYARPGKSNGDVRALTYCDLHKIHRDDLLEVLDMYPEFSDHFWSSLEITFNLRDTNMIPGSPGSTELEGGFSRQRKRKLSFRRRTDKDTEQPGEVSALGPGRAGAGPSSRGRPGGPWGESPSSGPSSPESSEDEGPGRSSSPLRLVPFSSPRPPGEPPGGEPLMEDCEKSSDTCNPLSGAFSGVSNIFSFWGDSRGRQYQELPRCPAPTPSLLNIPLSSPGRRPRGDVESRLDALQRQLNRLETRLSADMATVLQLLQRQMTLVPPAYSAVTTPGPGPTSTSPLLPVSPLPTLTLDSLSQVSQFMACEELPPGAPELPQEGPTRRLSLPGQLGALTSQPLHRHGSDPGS
row,SMILES,"hERG current change (%, negative = inhibition) at 1uM [%]"
1,CCN(CC)Cc1c(O)ccc2occ(C(=O)c3ccccc3)c12,-57.3
2,CCOC(=O)C1(CCOc2ccccc2)CCN(Cc2ccc(C#CCCO)cc2)CC1,0.161
3,Cc1ccccc1C(=O)N1CCC(C(=O)Nc2ccc(C)c(S(=O)(=O)N3CCCCC3)c2)CC1,2.28
4,O=C(NCCN1CCN(C(=O)c2cccs2)CC1)C(=O)Nc1ccc(Br)cc1,-44.8
5,CC(C)CSc1nc2ccccc2[nH]1,13
6,Cn1cc(CN2CCc3c([nH]c4ccccc34)C2C(C)(C)C)cn1 (stereo not shown),-3.25
7,CCCCN(Cc1ccccc1)C1CCN(Cc2ccccc2)CC1,-14.5
8,CCOC(=O)C(CC)Sc1nc2c(c(=O)[nH]c(=O)n2C)n1C/C=C(/C)Cl (stereo not shown),-56.9
9,Oc1c(Br)cc(/C=N/n2c(-c3ccccc3)n[nH]c2=S)c(Br)c1O,17.1
10,Cc1cccn2c(=O)c3cc(C#N)c(=NC(=O)c4cccnc4)n(CC4CCCO4)c3nc12 (stereo not shown),-10.2
11,N=c1c(S(=O)(=O)c2ccc(Cl)cc2)cc2c(=O)n3ccccc3nc2n1Cc1cccnc1,7.26
12,Cc1cc(N2CCN(C)CC2)n2cc(-c3ccc(F)cc3)nc2n1,-89.8
13,CCn1c(=O)c(C(=O)CN2CCOCC2)c(N)n(Cc2ccccc2)c1=O,-0.674
14,CC(OC(=O)CCC(=O)c1cccs1)C(=O)NC1CCCCC1C (stereo not shown),0.622
15,Nc1nonc1-n1nnc(C(=O)N/N=C/c2ccccc2Cl)c1-c1ccccc1,18.9
16,COc1ccc(N2CCN(CC(O)COc3cc(C)ccc3C)CC2)cc1.Cl (stereo not shown),-9.86
17,O=C(COc1ccc(Cl)cc1)NCc1nnc(SCC(=O)Nc2ccccc2)o1,1.01
18,O=C(NCCc1ccccn1)C1CC(=O)N(Cc2ccccc2Cl)C1 (stereo not shown),4.09
19,CC(=O)N1CCN(Cc2nc3cc([N+](=O)[O-])ccc3n2C)CC1,14
20,COc1ccc(CN2CCCC(C(=O)c3cccc(Cl)c3)C2)cc1 (stereo not shown),-7.39
21,O=C1C=C(c2ccc(-c3ccccc3)cc2)C[C@@H](c2ccc(Cl)cc2)C1,15.9
22,N#Cc1ccc(OCC(O)CN2CCN(C(c3ccccc3)c3ccccc3)CC2)cc1 (stereo not shown),-69.5

row,SMILES,"hERG current change (%, negative = inhibition) at 1uM [%]"
1,O=C(Nc1ccc(Nc2ccccc2)cc1)C(Cl)(Cl)Cl,7.95
2,CCOC(=O)CC1C(=O)NCCN1S(=O)(=O)c1ccc(Br)cc1 (stereo not shown),6.26
3,COc1ccccc1C(=O)N/C(=C\c1ccc(Br)cc1)C(=O)NCCCO,-0.677
4,CCOCCn1c(SC(C)C(C)=O)nc2c1c(=O)[nH]c(=O)n2C (stereo not shown),-0.132
5,CCCCCCCNC1=CC(=O)CC(c2ccco2)C1 (stereo not shown),-77.6
6,CCC(=O)c1ccc(OCC(O)Cn2nc(C)c(Br)c2C)cc1 (stereo not shown),-100
7,Cc1ccc(C(C(=O)NC2CCCC2)N(Cc2ccccc2)C(=O)c2csnn2)o1 (stereo not shown),12.4
8,CCC(C)(C)n1nnnc1C(c1cc2ccc(OC)cc2[nH]c1=O)N1CCc2ccccc21 (stereo not shown),6.76
9,O=C(Cn1cnc2c(oc3ccccc32)c1=O)NCC1CCCO1 (stereo not shown),9.36
10,O=C(Nc1ccnn1C1CCN(Cc2ccccc2OCCO)CC1)c1cccc(F)c1,-6.97
11,Cc1ccc(-c2csc(N(CCCN3CCOCC3)C(=O)c3ccco3)n2)cc1.Cl,-4.11
12,CS(=O)(=O)Nc1ccc(C2=NN(S(=O)(=O)c3ccc(F)cc3)C(c3ccco3)C2)cc1 (stereo not shown),-15.6
13,OCCC1CN(Cc2cc(F)ccc2-n2cccn2)CCN1C1CCCC1 (stereo not shown),3.09
14,Cc1cc(C)n(Cc2ccccc2)c(=O)c1S(=O)(=O)c1ccccc1,3.34
15,COc1ccc(Cl)cc1N(C)C(=O)CCNC(=O)Cn1cnc2ccccc2c1=O,11.2
16,COc1ccc(S(=O)(=O)NCC2CCCN(Cc3ccc(O)cc3)C2)cc1 (stereo not shown),-12.2
17,COc1ccc(CCNc2nc(-c3cccnc3)nc3ccccc23)cc1OC,9.94
18,O=S(=O)(Nc1cc(F)ccc1F)c1cccc2nsnc12,14.5
19,CCCCCNCC(=O)Nc1cc(C(F)(F)F)ccc1OCCOC,-5.74
20,CCOCCCNC(=S)Nc1ccc2nc(N3CCOCC3)cc(C)c2c1,9.64
21,CCOC(=O)C1CCCN(Cc2nc(N)nc(Nc3ccc(Cl)cc3)n2)C1 (stereo not shown),-71.6
22,COc1ccc(OCCCN2CCCC(C)C2)cc1 (stereo not shown),-2.33

row,SMILES,"hERG current change (%, negative = inhibition) at 1uM [%]"
1,Cc1cc(=O)[nH]c(SCC(=O)NCC2CCCCC2)c1C#N,16
2,O=c1c2ccccc2c(C=NCCO)c(O)n1-c1ccccc1,11
3,O=C(CCNS(=O)(=O)c1ccccc1F)N1CCN(Cc2ccccc2)CC1,8.79
4,Cc1cc(Cl)ccc1N(CC(=O)NCc1ccc2c(c1)OCO2)S(C)(=O)=O,3.99
5,Cc1ccc(-c2nc3ccccc3[nH]2)cc1NC(=S)NC(=O)c1ccccc1Br,8.3
6,Cc1ccc(N(CC(=O)NCc2cccnc2)S(C)(=O)=O)cc1C,12.4
7,CC(=O)c1c(N2CCN(c3ccccc3)CC2)nc(=S)n(-c2ccccc2)c1C,2.93
8,Cc1ccccc1NC(=S)N1CCCN(Cc2ccc(F)cc2)C1,8.61
9,COc1ccc(-c2nnnn2C(C)C)cc1,11.1
10,Cc1ccccc1OCC(O)CN1CCN(c2ccc(Cl)cc2)CC1 (stereo not shown),-58.2
11,CCOc1ccc(C(=O)N2CCN(c3ccccc3)CC2)cc1,-0.559
12,CSc1ccc(C(=O)C2CCCN(Cc3cnc(SC)nc3)C2)cc1 (stereo not shown),-33.7
13,COCCN(C(=O)CSc1nnc(-c2ccco2)n1C)c1c(N)n(CC(C)C)c(=O)[nH]c1=O,8.54
14,COC(=O)COc1ccc(S(=O)(=O)N2CCOCC2)cc1,13.1
15,COc1ccc(Cl)c(N2CCN(CCCNC(=O)Nc3ccc(C)cc3)CC2)c1,-24.5
16,COc1cccc(CNC(=O)CCC2CCCN(c3cc(C)nc(N)n3)C2)c1 (stereo not shown),-18.3
17,CC12CCC(=O)N1C(C(=O)Nc1cccc(S(=O)(=O)N3CCCCCC3)c1)CS2 (stereo not shown),-29.7
18,COCCSc1nnc(NC(=O)C2CC(=O)N(C3CCCC3)C2)s1 (stereo not shown),16
19,COc1cc(Cl)c(CN2CCCC(CO)(Cc3ccccc3)C2)cc1OC (stereo not shown),-2.72
20,Cl.N=c1n(Cc2ccccc2)c2ccccc2n1CC(O)COc1ccccc1 (stereo not shown),-55.8
21,COc1ccccc1C(=O)Nc1ccnn1C1CCN(CCCc2ccccc2)CC1,-88.1
22,COc1ccc(CN2CCN(Cc3ccccc3)CC2)c(OC)c1,-43.8

row,SMILES,"hERG current change (%, negative = inhibition) at 1uM [%]"
1,CCOc1ccccc1N1CCN(CC(=O)Nc2ccccc2C(=O)NC2CC2)CC1,-23.5
2,Cc1cc(OCC(=O)Nc2ccc3oc(-c4ccncc4)nc3c2)ccc1Cl,9.6
3,CC(=O)c1ccc(S(=O)(=O)N2CCCC(N(C)CCc3ccccc3)C2)cc1 (stereo not shown),-78.7
4,CC(=O)c1cccc(NC(=O)C2CCCN(S(=O)(=O)c3ccccc3)C2)c1 (stereo not shown),7.51
5,CN(C)c1ccc(CNc2nc(-c3ccccc3)nn2S(C)(=O)=O)cc1,14.6
6,CCC(c1nnnn1CCc1ccccc1)N1CCN(c2ccc(OC)cc2)CC1 (stereo not shown),14.5
7,Cn1c(=O)[nH]c(=O)c2c1nc(SCCO)n2CCCc1ccccc1,5.4
8,O=S1(=O)[C@H]2C[C@@H]3C=C[C@]2(CN1Cc1ccc(C(F)(F)F)cc1)O3,4.34
9,Clc1ccc2c(N3CCOCC3)ccnc2c1,0.204
10,Cc1ccc(N2C(=O)C3C4CC(=O)C(c5ccccc54)C3C2=O)cc1 (stereo not shown),4.46
11,O=C(NNC(=O)c1cccs1)c1ccc(Cl)cc1,9.36
12,CCCOC(=O)CCCN1C(=O)/C(=C2\SC(=S)N(CCCC(=O)OCCC)C2=O)SC1=S,16
13,COc1ccccc1-n1c(-c2ccc(Cl)cc2)c[nH]c1=S,9.1
14,Cl.ClCCN1C2=NCCCN2c2ccccc21,-1.36
15,C/C(=N\OCC(=O)Nc1ccc(OC(F)(F)F)cc1)c1ccc2c(c1)OCCO2,6.61
16,COc1ccc(-n2c(SCC(=O)NCc3cccs3)nnc2-c2ccoc2C)cc1,-55.9
17,Br.COc1cccc(C(=O)CN2C3=NCCCN3c3ccccc32)c1,-61.2
18,O=c1cc(CN2CCN(C/C=C/c3ccccc3)CC2)c2cc(O)ccc2o1,-86
19,Cc1cc(Cl)ccc1OCCCC(=O)N1CCN(C(=O)c2ccco2)CC1,-59.1
20,CCOC(=O)C1CCN(C(=O)N(CC)CC)CC1,3.77
21,CCOc1ccc2ncc(C(=O)c3ccc(OC)cc3)c(N3CCN(CC)CC3)c2c1,-66
22,CC1CC(C)CN(CCOc2ccc(Br)cc2)C1.O=C(O)C(=O)O (stereo not shown),-12.4
